p97 inhibitor: inhibitors of human p97 ATPase; P55072; inhibition, % at 8 µM; actives 0.42% (n = 220,000); recombinant p97 ATPase, Kinase-Glo ATP luminescence, 3 h; AID 1481; in the data active = inhibition above about 15%;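 note: 0% = DMSO vehicle and 100% = wells lacking enzyme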
PGE2 EP2 inh: blocks the human prostaglandin E2 receptor EP2 | P43116 | inhibition, % at 25 µM | actives 0.52% (n = 260,000) | C6 glioma cells expressing human EP2, cAMP TR-FRET; cells stimulated with saturating PGE2;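 active = percent inhibition above 40 after rounding to a whole number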;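 note: rat C6 glioma host cells with rolipram phosphodiesterase inhibitor present; the protocol text gives 20 µM as final concentration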
Arbovirus inh: blocks arbovirus infection; AID 1251; actives 0.37% (n = 200,000); arbovirus infection cell-based antiviral screen; inhibition, % at 10 µM; in the data active = inhibition above about 30%
EP2 mod: modulators of human EP2 prostaglandin E2 receptor; EP2-expressing cells, cAMP HTRF FRET, PGE2 co-stimulation; induction, % at 25 µM; actives 0.83% (n = 260,000);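 active = compounds whose cAMP rise, as percent of the full-agonist control response, exceeds 60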;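 note: rat C6 glioma line stably carrying human EP2 under a CMV promoter; the protocol text gives 20 µM as final concentration; 100% = response of wells given 1 µM PGE2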
Hck-Nef inh: human Hck-Nef kinase inhibition; P08631; Recombinant Hck-YEEI plus Nef, Z-Lyte FRET kinase assay; inhibition, % at 20 µM; actives 0.68% (n = 220,000);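 active = Hck-Nef kinase inhibition above about 50%, limit read from the data; inactive = inhibition below that limit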;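 note: 0% = DMSO with Hck plus Nef and 100% = Hck alone without Nef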
Starred values were filed as active, the others as inactive; x = no result shown; ! = repeats disagree. Only some compounds are listed: those with a hit (about 2.4% of all), similar ones and a draw of the others.

SMILES	p97 inhibitor	PGE2 EP2 inh	Arbovirus inh	EP2 mod	Hck-Nef inh
O=C(O)c1cc(-c2ccc(/C=N/Nc3ccc([N+](=O)[O-])cn3)o2)ccc1Cl	2	7	31*	-22	29
CCOC(=O)C1=CN(Cc2ccc(OC)cc2)C=C(C(=O)OCC)C1c1cccs1	0	10	6	45	58*
CC(C)Oc1cccc(C(=O)NC(=S)Nc2ccccc2)c1	0	2	36*	-10	3
O=C(CN1CCCCCC1)Nc1ccc(C(=O)NC2CC2)cc1	x	12	x	-18	x
COc1ccc(-c2noc(C3CCCN(C(=O)c4ccccc4)C3)n2)cc1OC (stereo unspecified)	x	10	x	-4	x
CCOC(=O)C1CCCN(C(=O)c2ccccc2NC(C)=O)C1 (stereo unspecified)	5	3	6	-6	1
O=C(Cn1nc(C(c2ccccc2)c2ccccc2)oc1=O)N1CCCC1	x	4	x	-45	x
CCCN(CCC)C(=O)NC1CC(=O)N(c2ccc(OC)cc2)C1 (stereo unspecified)	2	68*	4	-8	2
CCOC(=O)c1cc2c(=O)n3cccc(C)c3nc2n(Cc2ccco2)c1=NC(=O)c1ccccc1	-1	2	-6	55	5
CCC(NC(C)C)C(O)c1ccc(O)c2[nH]c(=O)ccc12 (stereo unspecified)	3	12	2	78*	4
Nc1cccc2nc3ccccc3cc12	-7	12	-32	6	76*
CC(=O)CSc1nc(C2CC2)cc(C(F)(F)F)c1C#N	x	19	x	86*	x
CC(C)(C)c1nc(CN2CCCCC2)cc(CN2CCCCC2)c1O	2	15	14	-1	6
CCOC(=O)C1CCN(S(=O)(=O)c2ccc(NC(=O)OC)cc2)CC1	-5	13	2	-10	-14
CCOC(=O)CNC(=O)CSc1ncnc2c1nnn2-c1ccc(F)cc1	-4	15	8	26	0
CCNC(=S)/N=C(/Nc1ccccc1)Nc1nc(C)cc(C)n1	2	7	x	70*	17
Cc1cccc2c1-c1sc(C(=O)Nc3nccs3)cc1CO2	-3	8	82*	14	11
Cc1ccc(S(=O)(=O)c2c(N)n(NC(=O)C3CC3)c3nc4ccccc4nc23)cc1	5	14	11	12	73*
O=c1c2c(-c3cccs3)csc2[nH]c(=S)n1-c1ccccc1	6	66*	5	-1	1
CC(=O)Nc1ccc(CN(Cc2ccc(C)o2)C2CC(C)(C)NC(C)(C)C2)cc1	x	6	x	-16	x
CN(C)C(=O)CSc1nc(-c2ccccc2)c(-c2ccccc2)o1	0	8	-15	63*	-15
CC(=O)Nc1ccc(NC(=O)CSc2nnc3c4c5c(sc4nc(C(C)C)n23)CCCC5)cc1	x	7	x	-6	x
CCCCC[C@H](O)/C=C/[C@@H]1[C@@H](C/C=C\CCCC(=O)O)[C@@H](O)C[C@H]1O	-4	10	17	102*	-6
Nc1cc2nsnc2cc1Br	43*	138*	-1	-201	0
CCN(CC)c1ccc(C2C(C#N)C(=O)NC(=O)C2[n+]2ccccc2)cc1 (stereo unspecified)	x	5	x	2	x
SMILES	p97 inhibitor	PGE2 EP2 inh	Arbovirus inh	EP2 mod	Hck-Nef inh
CCOC(=O)c1cc2c(=O)n3ccccc3nc2n(CCCOC)c1=NC(=O)c1ccncc1	3	3	-12	-1	34
C=CCn1c(SCC(=O)Nc2ccc(C)cc2C)nnc1-c1ccncc1	x	11	x	-21	x
NS(=O)(=O)c1ccc(N2N=C(c3ccccc3)CC2c2ccc(F)cc2)cc1 (stereo unspecified)	6	13	-39	34	60*
Cc1nc2c(C(=O)NCc3ccccc3)c[nH]n2c(=O)c1Cl	4	-1	6	-1	0
COC(=O)CSc1nc2ccc(NC(=O)CSc3nnnn3Cc3ccccc3)cc2s1	-7	48*	2	-43	0
FC(F)(F)c1nnc(-c2ccccc2)nc1Oc1ccccc1	3	3	7	49	0
O=c1c2ccccc2[nH]c2ccc(F)cc12	9	3	2	-45	71*
CC(C)(C)C1CCC(OC(=O)c2cncc(Br)c2)CC1 (stereo unspecified)	0	7	2	12	4
CCCn1c(SCC(=O)Nc2nccs2)nnc1-c1ccoc1C	x	11	x	-21	x
O=c1/c(=C\c2ccc(F)cc2)sc2n1CCCN=2	4	6	1	-5	-5
CCc1c(C)nc(NC2CCN(C(=O)c3ccc(N(C)C)cc3)CC2)[nH]c1=O	x	-2	x	-19	x
O=CN/C=C/c1cc(O)ccc1O	-4	111*	x	-44	-141
COC(=O)COc1ccc(S(=O)(=O)NCc2ccc3c(c2)OCO3)cc1Cl	x	12	x	-49	x
Cc1ccnc(Sc2ccc([N+](=O)[O-])cc2[N+](=O)[O-])n1	16*	4	-32	-5	2
O=C(Cn1cnc2scc(-c3cccc([N+](=O)[O-])c3)c2c1=O)NCc1ccco1	3	9	-2	-29	54*
Cc1cccc(C(=O)N(Cc2cc3cc(C)ccc3[nH]c2=O)C2CC2)c1	x	13	x	-29	x
N#Cc1cc(Cl)c(N2CCCCCC2)cc1C#N	x	10	x	-25	x
C=CCN=c1scc(-c2ccccc2)n1/N=C/c1ccccn1	-2	2	32*	-5	3
CCOc1ccc(C(=O)Nc2cccc(C(=O)O)c2C)cc1Cl	7	5	-8	8	-1
O=C(CCCN1C(=O)/C(=C/c2cccs2)SC1=S)N(CCO)Cc1ccccc1	x	10	x	-168	x
CN(C(=O)c1cccc(NC(=O)c2cnc(C(C)(C)C)nc2)c1)C1CCCCC1	x	5	x	-3	x
COC(=O)c1c(NC(=O)c2ccco2)sc(C(=O)Nc2ccccc2OC)c1C	x	11	x	1	x
CCC(=O)OCCn1c(=O)c2cc3c(=O)n(CCOC(=O)CC)c(=O)c3cc2c1=O	3	95*	15	-10	1
Cc1csc2c(=O)sc(NC(=O)c3ccc(F)cc3)nc12	11	13	x	-23	22
Cc1cc[n+](CC(O)COc2ccccc2)cc1 (stereo unspecified)	x	14	x	4	x
CCOC(=O)c1cnc(SCC(=O)Nc2cc(C)cc(C)c2)nc1N	x	13	x	-15	x
O=C(O)c1c(NC(=O)c2cccc3ccccc23)sc2c1CCC2	4	6	55*	-22	-6
Cc1c2c(n3c(nc4ccccc43)c1C#N)N(CCN1CCOCC1)CC2	8	3	-4	22	76*
Cc1ccc(-c2cc(C(F)(F)F)c(C#N)c(=O)[nH]2)cc1	3	14	54*	1	10
COc1cc(N=c2ssnc2Cl)cc(OC)c1	0	95*	-4	-6	-2

Source: PubChem BioAssay (several laboratories)
